# Assay outcomes: PubChem, Broad Institute
# aSyn UTR act = Activators via SNCA 5'UTR binding, MLPCN; activity score, % (tested at 7.5 µM), hits read low; alpha-synuclein 5'UTR reporter, activators screen; actives 7.1% (n = 300,000); in the data active = activity score below about -60%
# * hit, by the source's call. Not all results are given here.
SMILES,aSyn UTR act
Cc1cc(C)n(C(N)=NC(=O)c2ccc([N+](=O)[O-])cc2)n1,-154*
COc1cccc(-c2nnc(-c3ccc(C(F)(F)F)cc3)o2)c1OC,-125*
Cc1ccc(OCC(=O)Nc2ccc3c(c2)nc(CCN2CCN(C)CC2)n3C)cc1,105
CC1CCN(c2ccc(NC(=O)c3ccccc3[N+](=O)[O-])cc2)CC1,-70*
Cc1ccc(C(=O)O/N=C(\N)c2ccccn2)cc1,65
O=C(/C=C/c1ccccc1F)c1ccoc1,-68*
CCOC(=O)c1ccc(NC(=O)c2ccco2)cc1,-189*
CC(C)OC(=O)c1cc2ccccc2oc1=O,-66*
Cc1ccc(S(=O)(=O)c2ccc([N+](=O)[O-])cn2)cc1,-73*
Cc1ccc(NC2Nc3cc(C)nn3S2)c(C)c1 (stereo unspecified),-138*
Cc1ccc(Nc2ncccc2C(N)=O)cc1,-139*
O=C(Cn1ccsc1=NC(=O)C(F)(F)F)c1ccccc1,-123*
O=C(Nc1ccc(N2CCCC2)c(Cl)c1)c1ccco1,-113*
C(=N\C(/N=C/c1ccco1)c1ccco1)/c1ccco1,-68*
O=C(/C=C/c1ccc(S(=O)(=O)NCc2ccco2)cc1)NCc1ccccc1Cl,-72*
COc1ccc(N2CCN(Cc3cc(=O)oc4cc(-c5ccccc5)c(O)cc34)CC2)cc1,73
Clc1ccc(-c2cc(COc3ccccc3)on2)cc1,-90*
c1ccc(-c2nc3ccccc3[nH]2)cc1,-138*
C/C(N)=C(/C#N)C(=O)CSc1nnnn1-c1ccc(C)cc1,-90*
Cc1ccc(SC[C@H](CC(C)C)N2CCN(C)CCC2=O)cc1,-135*
CSc1nsc(SCC(=O)Nc2ccc(F)cc2F)n1,-101*
O=C(Cc1ccccc1F)Nc1ccc(SC(F)F)cc1,-137*
COc1ccc(-n2nc3cc(C)c(N)c(Br)c3n2)cc1,-89*
CC(C)c1cc(C(=O)Nc2cccc(C(F)(F)F)c2)no1,-102*
O=Cc1sc(Nc2ccccc2)nc1Cl,-117*
SMILES,aSyn UTR act
COc1cccc(NC(=O)c2cccs2)c1,-155*
O=C(/C=C/c1ccc(OCCCF)cc1)Nc1ccnc(-c2ccncc2)n1,-209*
Cc1ccccc1C(=O)NCCSc1ccccc1,-111*
O=C(O)CCCN1C(=O)/C(=C\C(Cl)=C\c2ccccc2)SC1=S,-225*
Cc1ccc(C(=O)Nc2ccc(CN3CCS(=O)(=O)CC3)cc2)cc1C,-78*
O=S(=O)(NCC1(N2CCOCC2)CCCCC1)c1ccccc1Cl,-91*
Cc1oc2c(c1C(=O)c1ccc(Cl)cc1)C(=O)C(=O)c1ccccc1-2,-87*
COc1ccc(NC(=O)C2CCCN(c3ncccn3)C2)cc1 (stereo unspecified),-75*
Cn1ccnc1SCC(=O)c1c[nH]c2ccccc12,-160*
N#CCCN1CCN(C(=S)c2ccc(-c3cccc(Cl)c3)o2)CC1,-89*
Cc1ccc2nc(N(CCN(C)C)C(=O)c3ccc4c(c3)OCCO4)sc2c1,-110*
N#C/C(=C\c1c(N2CCN(c3ccccc3)CC2)nc2ccccn2c1=O)C(N)=O,-71*
Cc1nnc(N/N=C/c2ccc(-c3ccccc3F)o2)n1N,-107*
COC(=O)c1ccc(CN2C(=O)NC3(CCCCC3)C2=O)cc1,-124*
O=C(c1ccc(Cl)cc1)c1cnc2ccccn12,-126*
O=C(Nc1cccnc1)c1cc2cc(Br)ccc2o1,-116*
O=C(Nc1ccc(OC(F)(F)F)cc1)c1cnc2n(c1=O)CCS2,-160*
S=C(Nc1ccccc1)Nc1ccc2cn[nH]c2c1,-75*
c1ccc(-c2csc(Nc3cccnc3)n2)nc1,-218*
CC(C)(C)C(=O)Nc1nnc(SCc2ccc(F)cc2)s1,-82*
C/C(=C\C(=S)Nc1ccccc1)Nc1cccc2ccccc12,-104*
CC1CCc2nc(NC(=O)C3CC3)sc2C1 (stereo unspecified),-138*
Cc1cc(NC(=O)NC(=O)c2ccccc2F)no1,-109*
Cc1ccc(NC(=S)NC(=O)c2ccc(F)cc2)cc1S(=O)(=O)Nc1cccc(Cl)c1,81
COc1ccc(Br)cc1/C=N/Nc1cccc(C(=O)O)c1,-76*
SMILES,aSyn UTR act
Cc1ccc(NC(=S)Nc2nc(CC(=O)Nc3ccccc3)cs2)cc1,-119*
O=C1c2ccccc2C(Nc2ccc3c(c2)OCCO3)N1Cc1ccc2c(c1)OCO2 (stereo unspecified),-72*
C(C#CCCCCCCCCC[n+]1ccccc1)#CCCCCCCCCC[n+]1ccccc1,73
Nc1ccc(C(=O)Nc2nccs2)cc1,-87*
CCC(=O)n1nc(-c2ccco2)nc1SCc1ccccc1,-74*
COc1ccc(C(=O)O/N=C(\N)c2ccc(Br)cc2)cc1,-174*
Cn1nnnc1SCc1ccc(C(=O)Nc2ccccc2F)cc1,-86*
Cc1cc(C(=O)NNC(=O)c2ccc(Cl)cc2Cl)c(C)o1,-76*
Cc1ccc(-c2cc(C(=O)N/N=C/c3c(C)nn(-c4ccccc4)c3C)[nH]n2)cc1,66
CCOC(=O)c1c(-c2ccccc2)nc2ccc(C)cn12,-166*
O=C(Nc1ccc2c(c1)CCC2)c1c(F)cccc1Cl,-159*
Brc1ccc(-c2nc(-c3ccccc3)no2)o1,-141*
CC(C)(C)C(=O)Nc1ccc(-c2csnn2)cc1,-74*
CCN(CC)c1ccc(/C=C2\SC(N)=NC2=O)cc1,-114*
CC(=O)NC(=C(Cl)Cl)S(=O)(=O)c1ccccc1,-137*
CCN(CC)CCNC(=O)/C(=C/c1cn(C)c2ccccc12)NC(=O)c1ccc(OC)c(OC)c1,-64*
c1ccc(N2CCN(c3nc4cc5c(cc4s3)OCCO5)CC2)cc1,-157*
CC1CCCN(C(=O)Cn2nnc(-c3ccccc3F)n2)C1 (stereo unspecified),-103*
CC(=O)c1sc(Nc2nc3ccc(F)cc3s2)nc1C,-216*
O=c1c(-c2ccccc2)n[nH]c2ccccc12,-87*
Cc1cc(NC(=O)c2cc(-c3ccco3)on2)nn1Cc1ccc(Cl)cc1,-71*
CCc1ccc(NC(=O)C(=O)NCc2ccccn2)cc1,-144*
CCOC(=O)c1sc(-c2cccs2)nc1C,-65*
Cc1cccc(/C(N)=N/OC(=O)c2ccc3c(c2)OCO3)c1,-116*
Cc1ccc(NC(=O)NC(=S)NC(=O)c2ccccc2)cc1,-125*
SMILES,aSyn UTR act
COc1ccc(NC(=O)Nc2ccccc2F)cc1,-134*
CC1CCN(S(=O)(=O)c2ccc(C(=O)Nc3ccccn3)cc2)CC1,-120*
CCC(Sc1nnnn1C)C(=O)Nc1ccc(C(C)=O)cc1 (stereo unspecified),-73*
COc1ccc(/C=C/C(=O)c2ccoc2)cc1,-62*
O=C(N/N=C/C=C/c1ccco1)c1ccccc1Cl,-107*
COc1ccc2nc3ccccc3nc2c1N,-67*
Cc1ccccc1N/N=C1\CCCNC1=O,-100*
Cc1cc(NC(=O)c2ccc(-c3ccccc3F)o2)no1,-125*
CCOC(=O)c1sc2nccc(N(C)C)c2c1N=CNOCc1ccccc1,-92*
O=C(O)Cn1cc(/C=c2/sc3nc4ccccc4n3c2=O)c2ccccc21,-162*
CC(=O)n1nc(-c2ccccc2)cc1-c1ccccc1,-133*
O=C1c2ccccc2C(=O)N1CCSc1ccccc1,-191*
CCOc1ccc(NC(=O)c2ccc3nccnc3c2)cc1,-113*
